D3 antag: qHTS of D3 Dopamine Receptor Antagonist: qHTS | D3R cells, DiscoveRx beta-arrestin luminescence, antagonist mode; active compounds read low | D(3) dopamine receptor (Homo sapiens), P35462 | AID 652054, 2013 | 360,000 tested, 2.5% active | max response, negative = inhibition, %; in the data active = max response below about -50%; inconclusive = no clear call, values can overlap the other calls; note: % is set by controls: 0 for no effect and ±100 for the full control effect
Target sequence (P35462 whole entry, looked up): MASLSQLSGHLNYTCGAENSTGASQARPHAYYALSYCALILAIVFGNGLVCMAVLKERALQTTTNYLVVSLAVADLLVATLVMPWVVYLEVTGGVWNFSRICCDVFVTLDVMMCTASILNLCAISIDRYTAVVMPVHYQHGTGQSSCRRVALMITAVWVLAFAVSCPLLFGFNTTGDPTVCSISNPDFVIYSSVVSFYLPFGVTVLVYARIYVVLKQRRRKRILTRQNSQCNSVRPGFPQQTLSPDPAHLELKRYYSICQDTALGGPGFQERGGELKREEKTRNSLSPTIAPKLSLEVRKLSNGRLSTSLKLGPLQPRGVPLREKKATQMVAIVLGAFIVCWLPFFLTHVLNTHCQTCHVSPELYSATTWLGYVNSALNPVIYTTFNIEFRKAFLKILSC
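Cells expressing the human receptor were seeded at 1500 cells/well, incubated overnight at 37 degrees C in 5% CO2, then exposed to library compounds with dopamine controls for 90 minutes at 37 degrees C before luminescent detection.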
GLP1R inv ag: qHTS of GLP-1 Receptor Inverse Agonists (Inhibition Mode); HEK293 GLP-1R CRE-luciferase, luminescence, 24 h; GLP-1R form is constitutively active; Glucagon-like peptide 1 receptor (Homo sapiens), P43220; Potency, µM (top dose mostly 38.3 µM), inactives show at the top dose activity change, negative = inhibition, usual class: inhibitors; 410,000 tested, 1.6% active; AID 624417, 2012; note: potency is the fitted concentration of half-maximal effect; % is set by controls: 0 for no effect and ±100 for the full control effect; nearly all actives have a fitted effect of over 55% in size
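Constitutively active GLP-1R drives a cAMP-responsive luciferase in stably transfected HEK293 cells; test compounds are added after overnight (12 h) attachment and left 24 hr, and signal loss in luminescence marks inhibition.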
D3 ag: qHTS of D3 Dopamine Receptor Agonist: qHTS | 410,000 tested, 0.58% active | D(3) dopamine receptor (Homo sapiens), P35462 | D3R DiscoveRx beta-arrestin cells, luminescence, 90 min | max activation, %; in the data active = max activation above about 30%; note: 0% is about no effect
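Cells at 1500/well, incubated overnight, then treated with pinned compounds (dopamine as control) for 90 min at 37 degrees C. DiscoveRx reagent added for 30 - 60 minutes at room temperature; luminescence read.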
GLP-1R agonist: qHTS of GLP-1 Receptor Agonists | Glucagon-like peptide 1 receptor (Homo sapiens), P43220 | HEK293 GLP-1R CRE-luciferase, luminescence, 4-6 h; cells express a hypersensitive GLP-1R form | Potency, µM (series often up to 45.6 µM), for the others: at the top dose activation, actives largely listed as activators | 380,000 tested, 0.007% active | AID 624172, 2012; note: potency is the fitted concentration of half-maximal effect; % of control where 0% means no effect
Active calls of the source: *. Hits are enriched below; roughly 4.3% of the tested compounds scored in any of these assays. Unless noted, calls come from the whole dose curve; as a rule, active = well fitted curve in the direction sought with a large enough effect; inconclusive = small, poorly fitted or top-dose-only effect, or another doubt; inactive = no such curve, though single readings can be large; an effect the other way counts as inactive or inconclusive.

Screening Oc1c(I)cc(Cl)c2cccnc12 returned D3 antag -71*, GLP1R inv ag inconclusive, D3 ag -93 and GLP-1R agonist 4%.
For CC(=O)OCC(=O)[C@@]1(O)[C@H](C)C[C@H]2C3C[C@H](F)C4=CC(=O)C=CC4(C)C3[C@@H](O)CC21C (stereo not given in full) the results were GLP-1R agonist -4%.
COc1ccccc1C(=O)C1CCCN(Cc2cn[nH]c2C2CCCCC2)C1 (stereo not given) was read as D3 antag inconclusive, GLP1R inv ag inconclusive, D3 ag -27 and GLP-1R agonist 9%.
CNC(=O)C1(c2ccccc2)CCCCC1 was read as D3 antag 11, GLP1R inv ag 40%, D3 ag 10 and GLP-1R agonist -8%.
COc1ccc(C(=O)NN/C(C)=C/C(=O)C(F)(F)C(F)(F)C(F)(F)F)cc1 was read as D3 antag 2, GLP1R inv ag 5µM*, D3 ag 3 and GLP-1R agonist -3%.
`Cc1ccc(NC(=O)C(NC2CCCc3ccccc32)c2ccccc2)c([N+](=O)[O-])c1` (stereo not given) gave D3 antag inconclusive, GLP1R inv ag 4µM*, D3 ag -8 and GLP-1R agonist 2%.
`COc1cccc(N2CCN(Cc3ncc(-c4ccccc4)o3)CC2)c1` gave D3 antag -56*, GLP1R inv ag inconclusive, D3 ag 4 and GLP-1R agonist -1%.
For Cc1onc(-c2ccccc2)c1C(=O)N[C@@H]1C(=O)N2[C@@H](C(=O)O)C(C)(C)S[C@@H]12 the results were GLP-1R agonist -1%.
CCN(C(=O)c1ccccc1F)c1nc(-c2ccc(OC)cc2)cs1 was read as D3 antag 14, GLP1R inv ag inconclusive, D3 ag -1 and GLP-1R agonist -1%.
`c1ccc2sc(SCSc3nc4ccccc4s3)nc2c1` gave D3 antag -5, GLP1R inv ag inconclusive, D3 ag 5 and GLP-1R agonist 4%.
Screening COc1cc(NC(=O)c2cc([N+](=O)[O-])ccc2NC(=O)CNC2CCCCC2C)cc(OC)c1 (stereo not given) returned D3 antag 17, GLP1R inv ag inconclusive, D3 ag 49* and GLP-1R agonist 1%.
`O=c1oc2ccccc2n1Cc1ccccc1F` gave D3 antag 1, GLP1R inv ag inconclusive, D3 ag -2 and GLP-1R agonist -1%.
Screening Cc1cc(C(=O)Nc2ccc3c(c2)OCCO3)ccc1[N+](=O)[O-] returned D3 antag -62*, GLP1R inv ag -14%, D3 ag -11 and GLP-1R agonist -4%.
Screening COc1ccc(C[C@H]2CN3C(=NC[C@@H]3C(C)C)N2CCNC(=O)CCC2CCCCC2)cc1 returned D3 antag inconclusive, GLP1R inv ag inconclusive, D3 ag -64 and GLP-1R agonist 5%.
`CCn1c(=O)c(C(=O)Nc2nc3ccccc3[nH]2)c(O)c2ccccc21` gave D3 antag -62*, GLP1R inv ag 0%, D3 ag 4 and GLP-1R agonist -14%.
`CCOC(=O)C1=C(O)c2ccccc2C(=O)/C1=C\c1ccc(CC)cc1` gave D3 antag -70*, GLP1R inv ag 0%, D3 ag -39 and GLP-1R agonist -12%.
COc1ccc(C(=O)Nn2c(C)nc3ccccc3c2=O)cc1Br was read as D3 antag 26, GLP1R inv ag -17%, D3 ag 3 and GLP-1R agonist 11%.
For O=C(C1=C[C@@H](c2ccc(Br)cc2)C[C@@H](OCc2ccc(CO)cc2)O1)N1CCN(Cc2ccc3c(c2)OCO3)CC1 the results were D3 antag -63*, GLP1R inv ag 1%, D3 ag -13 and GLP-1R agonist 4%.
`CCC(=C(c1ccc(OC)cc1)c1ccc(OC)cc1)c1cn(CC(O)CN2CCN(C)CC2)c2ccccc12` (stereo not given) gave D3 antag 3, GLP1R inv ag 10µM*, D3 ag -1 and GLP-1R agonist -22%.
`CC(C)(C)C(=O)NC(Nc1cccc2cccnc12)C(Cl)(Cl)Cl` (stereo not given) gave D3 antag -7, GLP1R inv ag 5µM*, D3 ag -8 and GLP-1R agonist -9%.
Cc1ccc(/C=C2/NC(=O)N(c3ccccc3)C2=O)o1 was read as D3 antag -22, GLP1R inv ag 0%, D3 ag -2 and GLP-1R agonist -4%.
For CC[C@H](C)[C@H]1CNC(=S)N1CC1CCN(CCCCc2ccccc2)CC1 the results were D3 antag -65*, GLP1R inv ag -18%, D3 ag -45 and GLP-1R agonist -5%.
`Cc1ccc(C(=O)CC(=O)c2ccc(C)cc2O)cc1` gave D3 antag -77*, GLP1R inv ag 12%, D3 ag -6 and GLP-1R agonist 9%.
Screening COc1cc(F)cc(C2=CC(=O)C[C@H](c3ccc(F)cc3)C2)c1 returned D3 antag -79*, GLP1R inv ag inconclusive, D3 ag -16 and GLP-1R agonist 7%.
Screening CCOC(=O)C(Oc1ccc2c(-c3ccccc3)cc(=O)oc2c1)c1ccccc1 (stereo not given) returned D3 antag 3, GLP1R inv ag 11µM*, D3 ag 9 and GLP-1R agonist 14%.
`CCCSc1nc(N2CCOCC2)c2c(c1C#N)CC(C)(C)SC2` gave D3 antag 0, GLP1R inv ag 10µM*, D3 ag -1 and GLP-1R agonist -10%.
Screening CC(=O)c1cccc(CN2CCN(Cc3ccc(C)cc3)C(CCO)C2)c1 (stereo not given) returned D3 antag -74*, GLP1R inv ag -27%, D3 ag -22 and GLP-1R agonist -1%.
`CCN1CCN(Cc2ccc(NC(=O)Nc3ccccc3Cl)cc2)CC1` gave D3 antag -61*, GLP1R inv ag inconclusive, D3 ag -15 and GLP-1R agonist -5%.
Screening COc1cc(-c2nnc(SCCOc3ccc(Cl)cc3C)o2)cc(OC)c1OC returned GLP1R inv ag 4% and D3 ag -11.
Cc1cc(SCc2ccc(Cl)c(Cl)c2)nc(=O)[nH]1 was read as D3 antag 10, GLP1R inv ag inconclusive, D3 ag 0 and GLP-1R agonist 1%.
Screening CCOC(=O)C1(Cc2cccc(OC)c2)CCN(Cc2cccc(OC)c2OC)CC1 returned D3 antag -1, GLP1R inv ag inconclusive, D3 ag -10 and GLP-1R agonist 7%.
Screening CC[C@@H]([C@H](C)O)n1ncn(-c2ccc(N3CCN(c4ccc(OC[C@@H]5CO[C@@](Cn6cncn6)(c6ccc(F)cc6F)C5)cc4)CC3)cc2)c1=O returned D3 ag 4.
Screening CCC(=O)N1CCc2cc(S(=O)(=O)NC(C(=O)NCCc3ccccc3)C(C)C)ccc21 (stereo not given) returned GLP1R inv ag 3% and D3 ag -13.
Screening CSc1cccc(NC(=O)c2cccc(N3CCCS3(=O)=O)c2)c1 returned GLP1R inv ag -24% and D3 ag 0.

Bioassay records deposited in PubChem BioAssay by National Center for Advancing Translational Sciences (NCATS).
